Laboratory results reported in article PMC4336329 (PLoS ONE, 2015).
In all, about 310,000 compounds went through this assay and about 2,200 (0.71%) showed an effect of 50% or more. The effect is printed as a negative number. The sample holds strong results, similar compounds and a random draw of the others, so the mix is not that of the screen.

Biological target: human ether-à-go-go-related gene (hERG) potassium channel (human, UniProt Q12809)
Assay: primary screen, population patch clamp on CHO cells stably expressing hERG; higher = less effect of the substance

human ether-à-go-go-related gene (hERG) potassium channel, sequence (Q12809 whole entry, looked up): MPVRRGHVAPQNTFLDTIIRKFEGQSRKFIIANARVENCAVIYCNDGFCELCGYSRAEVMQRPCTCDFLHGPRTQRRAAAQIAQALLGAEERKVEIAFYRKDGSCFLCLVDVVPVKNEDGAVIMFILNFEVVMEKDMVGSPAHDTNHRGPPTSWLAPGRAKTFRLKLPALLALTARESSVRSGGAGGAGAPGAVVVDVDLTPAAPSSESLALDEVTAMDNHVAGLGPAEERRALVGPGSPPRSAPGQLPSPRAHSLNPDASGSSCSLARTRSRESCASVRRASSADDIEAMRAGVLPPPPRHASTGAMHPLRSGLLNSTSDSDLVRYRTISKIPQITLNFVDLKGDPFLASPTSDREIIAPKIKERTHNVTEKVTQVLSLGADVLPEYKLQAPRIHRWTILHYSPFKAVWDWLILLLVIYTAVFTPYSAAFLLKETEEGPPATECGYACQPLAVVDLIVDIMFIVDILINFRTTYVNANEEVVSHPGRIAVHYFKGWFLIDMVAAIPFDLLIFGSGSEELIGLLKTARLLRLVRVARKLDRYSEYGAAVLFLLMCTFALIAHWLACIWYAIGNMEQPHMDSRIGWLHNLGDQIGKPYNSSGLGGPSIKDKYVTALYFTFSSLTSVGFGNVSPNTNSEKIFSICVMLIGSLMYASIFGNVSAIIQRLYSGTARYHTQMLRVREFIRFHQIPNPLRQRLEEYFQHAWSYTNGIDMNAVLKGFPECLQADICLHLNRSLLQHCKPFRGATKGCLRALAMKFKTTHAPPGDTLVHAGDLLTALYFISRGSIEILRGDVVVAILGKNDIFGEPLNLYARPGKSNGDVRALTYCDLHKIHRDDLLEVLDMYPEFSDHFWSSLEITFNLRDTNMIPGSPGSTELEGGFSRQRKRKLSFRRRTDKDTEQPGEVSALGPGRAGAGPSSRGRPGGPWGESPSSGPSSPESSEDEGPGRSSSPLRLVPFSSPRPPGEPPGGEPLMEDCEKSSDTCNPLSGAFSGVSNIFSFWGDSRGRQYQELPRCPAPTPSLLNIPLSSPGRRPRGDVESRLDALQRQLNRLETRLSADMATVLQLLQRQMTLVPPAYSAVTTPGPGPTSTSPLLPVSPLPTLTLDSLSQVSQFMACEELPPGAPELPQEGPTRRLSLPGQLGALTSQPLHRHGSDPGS

Structure (SMILES)	hERG current change (%, negative = inhibition) at 1uM [%]
CCN1/C(=C/C=C/C=C/C=C/c2sc3ccccc3[n+]2CC)Sc2ccccc21.[I-]	7.57
CCCCCn1c2c(c(=N)c3ccccc31)CCC2.I	-61.5
Cc1ccc2c(CN3CCCCC3)cc(=O)oc2c1	6.38
O=C(CC1SC(=Nc2ccc(OC(F)F)cc2)N(CCN2CCOCC2)C1=O)Nc1ccc(F)cc1F (stereo not drawn)	-80.4
O=C(NCCN1CCOCC1)/C(=C/c1ccc(Cl)cc1)NC(=O)c1ccccc1	-83.1
COc1ccc(C(=O)C2CCCN(Cc3cccn3-c3nccs3)C2)cc1F (stereo not drawn)	-91.4
O=C(NNc1c(Cl)cccc1Cl)C1CCC1	13.3
Cc1sc2nc[nH]c(=O)c2c1-c1ccc(F)cc1	17.2
COc1ccc(F)c(CN2CCC(CO)(Cc3cccc(C(F)(F)F)c3)CC2)c1	-1.43
Cc1ccccc1-n1nnnc1SCC(=O)NCC1(N2CCOCC2)CCCCC1	6.3
COc1ccc2nc3sc(C(=O)N4CCN(C)CC4)cc3cc2c1	-12
Cc1ccc([N+](=O)[O-])cc1S(=O)(=O)Nc1ccc(O)c(Sc2ncn[nH]2)c1	14.7
CCOc1ccccc1CN1C(=O)NC(C)(c2ccccc2)C1=O (stereo not drawn)	-0.418
O=C(Nc1ccccc1)C1CCN(C(=O)c2ccc([N+](=O)[O-])cc2)CC1	-67
C=CCNC(=O)C1CCN(c2cc(C)nc(-c3ccccc3)n2)CC1	-12.2
O=C(Cn1ccc(NC(=O)OCc2ccccc2)nc1=O)NCCCN1CCCC1=O	7.66
O=C(CCN1CCN(c2ccc(F)cc2)CC1)Nc1ccccc1F	-9.21
COc1ccc(-c2nc(CN3CCCCC3CCc3ccccn3)c(C)o2)cc1 (stereo not drawn)	-79.4
Cc1ccccc1C(=O)Nc1ccnn1C1CCN(Cc2cnn(C(C)C)c2)CC1	-27.3
OCC1(Cc2ccccc2)CCN(Cc2ccc(C(F)(F)F)cc2)CC1	-6.85
CC1CCCN(C(=O)CN2CCC(c3nc4ccc(Cl)cc4[nH]3)CC2)C1 (stereo not drawn)	-35.9

Structure (SMILES)	hERG current change (%, negative = inhibition) at 1uM [%]
COc1ccc(CC2(CO)CCN(Cc3cnn(C)c3C)CC2)cc1	6.81
CCOC(=O)c1c(NC(=O)CN2CCOCC2)sc2c1CC(C)(C)OC2	11.7
c1ccc(CC(Nc2ccccn2)c2ccccc2)cc1 (stereo not drawn)	-10.6
CC1(c2cnc(Nc3ccccc3)s2)CCC(=O)O1 (stereo not drawn)	11.7
O=C(c1nn(Cc2ccccc2)c(=O)c2ccccc12)N1CCN(C/C=C/c2ccccc2)CC1	-38.3
CN(C)C1=NC[C@H](Cc2ccccc2)N1CCC1CCCC1	-19.7
CN(C)c1nc2ccccc2c(N)c1-c1ccccc1.O=C(O)C(=O)O	-39.7
Cc1ccc(SCC(=O)Nc2ccc(C(=O)Nc3ccc(O)cc3)cc2)cc1	12.6
Cc1cc(NC(=O)CCN2CCN(Cc3ccccc3)CC2)ccc1Br.Cl	7.35
COc1cccc(C(=O)Nc2ccc(Cl)c(C(F)(F)F)c2)c1	8.09
O=C(CCN1C(=O)/C(=C/C=C/c2ccccc2)SC1=S)Nc1nccs1	-3
COC(=O)[C@]1(C)N[C@H](c2ccc(-c3ccccc3)cc2)[C@@H]2C(=O)N(C)C(=O)[C@@H]21.O=C(O)C(F)(F)F	15.8
CCOC(=O)C1(Cc2ccccc2)CCCN(Cc2ccc(OCC)c(CO)c2)C1 (stereo not drawn)	4.54
O=C(COC(=O)Cc1ccc(Br)cc1)NC1CCCCCC1	11.4
COc1ccc(-c2cc3ccccc3n2CC(O)CN2CCCCC2)cc1.O=C(O)C(=O)O (stereo not drawn)	-74.6
COc1ccc(OCC(=O)Nc2ccc(N3CCN(C(=O)c4ccccc4)CC3)c(Cl)c2)cc1	9.86
COc1ccc(CCn2c(=N)c(C(=O)N3CCN(C)CC3)cc3c(=O)n4ccccc4nc32)cc1	-2.76
COC(=O)CNC(=O)CN1c2cccc3cccc(c23)S1(=O)=O	-12.4
COc1cc(CNCCc2ccccc2)ccc1OCc1ccc(Cl)nc1.Cl	-0.117
COc1cc(/C=N/NC(=O)c2ccc(N(C)S(=O)(=O)c3ccccc3)cc2)cc(OC)c1OC	10.6
COc1ccc(C(=O)N2CCN(c3ccc([N+](=O)[O-])c(-n4nc(C)cc4C)c3)CC2)cc1	-80.6
